Screens: PubChem, Sanford-Burnham Center for Chemical Genomics
In the library only some 6.3% were active in any assay of this set; here they are far more common.
tim10-1 inh: tim10-1 yeast growth inhibition. S. cerevisiae tim10-1 ts strain growth, BacTiter-Glo, 24 h. inhibition, % at 20 µM. hit rate 2.2% among 330,000;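 active = inhibition of at least 40%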;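 also: mutant grown at 25 °C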
TIM10 inh: TIM10 yeast growth inhibition; S. cerevisiae TIM10 strain growth, BacTiter-Glo luminescence, 24 h; inhibition, % at 10 µM; hit rate 1.4% among 330,000;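 active = inhibition of 40% or more at the single tested concentration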;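 also: wild-type TIM10 isogenic control strain grown at permissive 25 °C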
Mdm2 MdmX PPI: human Mdm2/MdmX binding inhibition; O15151+Q00987; SaOS-2 split-luciferase Mdm2/MdmX complementation, luminescence; inhibition, % at 8 µM; hit rate 3% among 330,000; AID 485346;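 active = inhibition of at least 50% at 8 µM in the primary screen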
Target sequence (O15151 whole entry, looked up): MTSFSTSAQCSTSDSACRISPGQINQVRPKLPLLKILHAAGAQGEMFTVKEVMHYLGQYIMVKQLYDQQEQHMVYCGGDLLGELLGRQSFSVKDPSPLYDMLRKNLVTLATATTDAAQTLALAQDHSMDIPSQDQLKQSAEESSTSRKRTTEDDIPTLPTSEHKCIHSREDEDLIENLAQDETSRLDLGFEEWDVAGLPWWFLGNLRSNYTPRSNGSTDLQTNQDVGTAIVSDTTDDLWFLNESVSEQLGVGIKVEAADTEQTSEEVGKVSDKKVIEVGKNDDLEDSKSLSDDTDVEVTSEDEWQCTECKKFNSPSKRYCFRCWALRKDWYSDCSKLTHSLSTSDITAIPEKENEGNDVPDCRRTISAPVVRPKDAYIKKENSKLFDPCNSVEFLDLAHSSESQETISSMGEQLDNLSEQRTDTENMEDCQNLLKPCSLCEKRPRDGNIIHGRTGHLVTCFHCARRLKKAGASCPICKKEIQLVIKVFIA
Target sequence (Q00987 whole entry, looked up): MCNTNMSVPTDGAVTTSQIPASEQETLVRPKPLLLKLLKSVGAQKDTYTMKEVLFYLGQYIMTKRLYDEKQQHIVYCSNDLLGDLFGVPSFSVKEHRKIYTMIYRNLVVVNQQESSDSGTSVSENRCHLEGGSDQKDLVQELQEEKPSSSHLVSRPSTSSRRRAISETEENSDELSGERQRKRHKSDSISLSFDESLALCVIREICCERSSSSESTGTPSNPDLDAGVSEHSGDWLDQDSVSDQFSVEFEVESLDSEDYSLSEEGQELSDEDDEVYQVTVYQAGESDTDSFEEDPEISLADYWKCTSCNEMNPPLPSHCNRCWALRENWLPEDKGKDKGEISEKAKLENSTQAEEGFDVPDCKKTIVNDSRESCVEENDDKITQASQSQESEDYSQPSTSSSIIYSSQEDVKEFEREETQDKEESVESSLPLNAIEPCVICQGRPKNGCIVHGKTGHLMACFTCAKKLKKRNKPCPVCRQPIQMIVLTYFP
tim23-1 inh: inhibits growth of tim23-1 mutant yeast. S. cerevisiae tim23-1 growth, BacTiter-Glo luminescence, 24 h. inhibition, % at 20 µM. hit rate 1.3% among 330,000. AID 463212;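 active = growth inhibition of the mutant yeast at or above 50%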;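 also: temperature-sensitive mutant grown at 25 °C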
MPTP block: blocks calcium-induced mitochondrial swelling. isolated mouse mitochondria, Ca2+ swelling absorbance, 30 min. inhibition, % at 10 µM. hit rate 1.4% among 360,000. AID 602449;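 active = inhibition of 50% or more, scaled per plate between neutral and stimulator controls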
tim10-1 conf: tim10-1 yeast growth inhibition, confirmed | shares compounds with tim10-1 inh | S. cerevisiae tim10-1 ts strain growth, BacTiter-Glo, 24 h | inhibition, % at 20 µM | hit rate 56% among 7,400 | AID 463213;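 active = inhibition of yeast growth at or above a set limit in either of two repeat tests at 20 µM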;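 also: tim10-1 mutant grown at permissive 25 °C to find synthetic lethal compounds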
TIM10 conf: TIM10 yeast growth inhibition, confirmed | shares compounds with TIM10 inh | inhibition, % at 10 µM | S. cerevisiae tim10 strain growth, BacTiter-Glo luminescence, 24 h | hit rate 63% among 4,600;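 active = inhibition of yeast growth at or above a set limit in either of two replicates at 10 µM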; also: this counterscreen used the strain with wild-type TIM10
tim23-1 confirm: tim23-1 yeast growth inhibition, confirmed. inhibition, % at 20 µM. AID 463218. S. cerevisiae tim23-1 growth, BacTiter-Glo luminescence, 24 h. shares compounds with tim23-1 inh. hit rate 83% among 4,400;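 active = inhibition above about 39% in either of two replicate wells at 20 µM, limit read from the data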;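 also: temperature-sensitive tim23-1 mutant grown at 25 °C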
Of the large screens only hits and unclear results are named; the others gave an inactive call (follow-up assays come after a bar, where shown).

CN1CCC2(CC1)N=C(c1ccc(F)cc1)C(=S)N2C(=O)c1ccccc1	none
N#C/C(=C\c1cccc([N+](=O)[O-])c1)C(=O)NCC1CCCO1 (stereo unspecified)	tim10-1 inh 57, TIM10 inh 57, tim23-1 inh 77 | tim10-1 conf 52 | TIM10 conf 45 | tim23-1 confirm 72
CNC(C)C#Cc1ccc2c(=O)c3ccccc3oc2c1 (stereo unspecified)	tim10-1 inh 54, tim23-1 inh 58 | tim10-1 conf 42 | tim23-1 confirm 53
CCOc1ccc(N=Cc2ccc([N+](=O)[O-])cc2)c(O)c1	none (no result: tim10-1 inh, TIM10 inh, Mdm2 MdmX PPI, tim23-1 inh)
CC1CCN(C(=O)CSCC(=O)Nc2nc(-c3cccs3)cs2)CC1	tim10-1 inh 43, tim23-1 inh 54 | tim10-1 conf inactive | tim23-1 confirm 49
CCOC(=O)[C@]12CCCC=C1N(CCC1=CCCCC1)C(=O)[C@H](CC(=O)NCc1ccc(OC)c(OC)c1)C2	none (no result: tim10-1 inh, TIM10 inh, Mdm2 MdmX PPI, tim23-1 inh)
COc1ccc(N2c3ccccc3CN(Cc3ccccc3)[C@@H](C)[C@H]2Cc2cccnc2)cc1	none (no result: tim10-1 inh, TIM10 inh, Mdm2 MdmX PPI, tim23-1 inh)
COc1ccc(-c2ccccc2)cc1NC(=O)[C@@H]1O[C@H](CO)[C@H](O)[C@H](O)[C@H]1O	none (no result: tim10-1 inh, TIM10 inh, Mdm2 MdmX PPI, tim23-1 inh)
CC(C)Cn1c(C(C)C)nc([N+](=O)[O-])c1Sc1ccc(Cl)cn1	none
O=C1/C(=C\c2ccccn2)SC(=S)N1Nc1ncc(C(F)(F)F)cc1Cl	tim10-1 inh 64, TIM10 inh 59, tim23-1 inh 64 | tim10-1 conf 57 | TIM10 conf 47 | tim23-1 confirm inactive
N#C/C(=C/c1ccccc1[N+](=O)[O-])C(=O)NCc1ccco1	tim10-1 inh 52, TIM10 inh 60, tim23-1 inh 60 | tim10-1 conf 45 | TIM10 conf inactive | tim23-1 confirm 54
COc1cccc(NC(=O)C2CC(=O)n3cnnc3S2)c1 (stereo unspecified)	tim10-1 inh 43, TIM10 inh 41, tim23-1 inh 61 | tim10-1 conf 33 | TIM10 conf inactive | tim23-1 confirm 59
CC(=O)Nc1ccc(S(=O)(=O)Nc2c(C)nn(-c3ccccc3)c2C)cc1	none
CC(C)(C)N(Cc1ccccc1)C(=O)COC(=O)CCN1C(=O)C2CC=CCC2C1=O (stereo unspecified)	none
CCOCCC(=O)Nc1ccc2c(c1)c(=O)n(C)n2C/C=C/c1ccccc1	none (no result: tim10-1 inh, TIM10 inh, Mdm2 MdmX PPI, tim23-1 inh)
Cc1ccccc1NC(=O)CSc1ccc(-c2ccccn2)nn1	none
O=C(NCc1nnc(SCC(=O)N2CCOCC2)o1)c1ccccc1	none (no result: tim10-1 inh, TIM10 inh, Mdm2 MdmX PPI, tim23-1 inh)
Cc1ccc(C)c(/C=C2\N=C(c3ccccc3F)OC2=O)c1	tim10-1 inh 40, TIM10 inh 46, tim23-1 inh 53 | tim10-1 conf 57 | TIM10 conf 53 | tim23-1 confirm 54
O=C(OCc1nc2ccccc2[nH]1)C12CC3CC(CC(C3)C1)C2	tim10-1 inh 58, tim23-1 inh 58 | tim10-1 conf 51 | TIM10 conf inactive | tim23-1 confirm 43
Cc1cc(C)c2cc(C=O)c(Cl)nc2c1	tim10-1 inh 45, TIM10 inh 51, tim23-1 inh 67 | tim10-1 conf 40 | TIM10 conf 32 | tim23-1 confirm 78
COc1ccccc1C(=O)O/N=C(\N)c1ccc(Cl)cc1	tim10-1 inh 50, tim23-1 inh 64 | tim10-1 conf 45 | tim23-1 confirm 54
COC(=O)c1sc(NC(=O)c2c(OC)cccc2OC)c(C#N)c1C	none
COc1ccc(-c2c(Sc3ccccc3)c3cc(-c4ccc5c(c4)OCO5)ccc3n2C)cc1	none (no result: tim10-1 inh, TIM10 inh, Mdm2 MdmX PPI, tim23-1 inh)
Cc1ccc(C(=O)/C=C/c2cn(CN3CCN(C)CC3)c3ccccc23)cc1	tim10-1 inh 52, TIM10 inh 60, tim23-1 inh 56 | tim10-1 conf 38 | TIM10 conf 55 | tim23-1 confirm inactive
O=C(C1CCN(C2CC(=O)N(c3ccc(Cl)cc3)C2=O)CC1)N1CCOCC1 (stereo unspecified)	none
Cc1cccn2c(=O)c(C=O)c(N3CCCCCC3)nc12	tim10-1 inh 46, tim23-1 inh 58 | tim10-1 conf 43 | tim23-1 confirm 46
COc1ccc(C2=Nc3ccccc3N(C(=O)c3ccc4c(c3)OCO4)C2C(=O)Nc2c(C)cccc2C)cc1 (stereo unspecified)	none (no result: tim10-1 inh, TIM10 inh, Mdm2 MdmX PPI, tim23-1 inh)
